Several values for one entry are separate records, joined by “and”; a condition that tells them apart may be missing. Equal entries are not always repeated. Results filed as inconclusive are left out. Activity calls are given as the source filed them. Rule for the calls: active = hit-call score of the fitted dose curve at least 0.9, where 1 is the maximum; inconclusive = response in the unintended direction; inactive = score below 0.9.
Experiments:
[1] = target: CDK2 (gene 1017) (UniProt P24941); test: NVS_ENZ_hCDK2: NovaScreen (NVS) Enzymatic Assay for human Cyclin-Cependent Kinase 2 (CDK2) (AID 2283144)
How it was run: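 Cell-free recombinant human CDK2 with fluorescent substrate, product separated by electrophoretic mobility shift; 1 hr read. Primary screen at 25 uM in duplicate, actives retested in concentration-response up to 50 uM; loss of signal versus DMSO.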

[2] = target: human Epidermal Growth Factor Receptor (EGFR), EGFR (gene 1956) (UniProt P00533); test: NVS_ENZ_hEGFR: NovaScreen (NVS) Enzymatic Assay for human Epidermal Growth Factor Receptor (EGFR) (AID 2283151)
Protocol: NVS_ENZ_hEGFR is a biochemical, single-readout assay that uses extracted gene-proteins in a cell-free assay. Measurements were taken 1 hour after chemical dosing in a 384-well plate.NVS_ENZ_hEGFR is one of one assay component(s) measured or calculated from the NVS_ENZ_hEGFR assay. It is designed to make measurements of enzyme activity, a form of enzyme reporter, as detected with fluorescence intensity signals by Fluorescence and electrophoretic mobility shift technology.Data from the assay component NVS_ENZ_hEGFR was analyzed into 1 assay endpoint. This assay endpoint, NVS_ENZ_hEGFR, was analyzed in the positive analysis fitting direction relative to DMSO as the negative control and baseline of activity. Using a type of enzyme reporter, loss-of-signal activity can be used to understand changes in the enzymatic activity as they relate to the gene EGFR. Furthermore, this assay endpoint can be referred to as a primary readout, because this assay has produced multiple assay endpoints where this one serves a enzymatic activity function. To generalize the intended target to other relatable targets, this assay endpoint is annotated to the kinase intended target family, where the subfamily is receptor tyrosine kinase. […]

Sequence of human Epidermal Growth Factor Receptor (EGFR), EGFR (gene 1956) (P00533 whole entry, looked up): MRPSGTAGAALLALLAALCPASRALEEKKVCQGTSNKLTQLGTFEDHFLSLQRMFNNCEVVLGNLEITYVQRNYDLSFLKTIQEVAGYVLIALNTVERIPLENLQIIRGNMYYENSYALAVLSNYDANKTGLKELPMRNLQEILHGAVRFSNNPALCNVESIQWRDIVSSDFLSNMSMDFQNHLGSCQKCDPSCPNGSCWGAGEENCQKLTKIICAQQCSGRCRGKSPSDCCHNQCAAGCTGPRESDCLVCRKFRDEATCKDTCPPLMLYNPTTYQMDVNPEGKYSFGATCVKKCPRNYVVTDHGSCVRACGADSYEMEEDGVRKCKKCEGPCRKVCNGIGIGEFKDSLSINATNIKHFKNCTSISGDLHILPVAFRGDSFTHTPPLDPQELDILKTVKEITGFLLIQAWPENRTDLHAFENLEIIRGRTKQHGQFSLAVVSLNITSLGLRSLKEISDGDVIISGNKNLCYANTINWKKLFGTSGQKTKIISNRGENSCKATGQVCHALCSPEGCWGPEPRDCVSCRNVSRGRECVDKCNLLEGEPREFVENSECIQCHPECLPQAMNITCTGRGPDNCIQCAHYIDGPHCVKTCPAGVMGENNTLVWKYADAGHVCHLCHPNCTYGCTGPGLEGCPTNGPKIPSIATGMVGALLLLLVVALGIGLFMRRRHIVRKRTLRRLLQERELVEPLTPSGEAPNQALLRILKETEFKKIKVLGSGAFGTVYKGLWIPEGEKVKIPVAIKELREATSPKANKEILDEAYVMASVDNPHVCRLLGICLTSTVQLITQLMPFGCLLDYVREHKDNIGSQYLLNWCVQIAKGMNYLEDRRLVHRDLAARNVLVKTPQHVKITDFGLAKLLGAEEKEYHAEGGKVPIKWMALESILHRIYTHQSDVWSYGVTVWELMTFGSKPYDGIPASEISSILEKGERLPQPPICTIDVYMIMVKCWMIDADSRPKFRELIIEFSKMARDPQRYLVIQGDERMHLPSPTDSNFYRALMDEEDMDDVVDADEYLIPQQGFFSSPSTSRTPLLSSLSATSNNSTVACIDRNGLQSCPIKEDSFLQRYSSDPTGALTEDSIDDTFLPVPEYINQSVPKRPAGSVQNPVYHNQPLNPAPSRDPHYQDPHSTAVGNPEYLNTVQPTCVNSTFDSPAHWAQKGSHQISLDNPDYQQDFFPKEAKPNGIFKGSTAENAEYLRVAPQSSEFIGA

`CC(C)N(C(=O)COc1nnc(C(F)(F)F)s1)c1ccc(F)cc1` was tested, and the outcome [1] was “inactive”.
In the case of `CN1CSC(=S)N(C)C1`, the outcome [1] is reported as “inactive”.
For `O=S(=O)(O)C(F)(F)C(F)(F)C(F)(F)C(F)(F)C(F)(F)C(F)(F)C(F)(F)C(F)(F)F`, the AC50 [2] was 25 µM (active) and 17.4 µM (active).
